# Screens from PubChem.
# The list is not random: actives were taken first. Their share in the collection is about 2.6%.
# PHOSPHO1 block – PubChem AID 1565; Phosphoethanolamine/phosphocholine phosphatase (Homo sapiens), Q8TCT1; recombinant PHOSPHO1, absorbance phosphatase assay; inhibition, % at 13.3 µM; hit rate 1.1% among 290,000; in the data active means inhibition above about 60%
# MLLE-PAM2 inh – inhibitors of PABP1 MLLE–PAM2 peptide binding, primary screen, biochemical, fluorescence polarization, FITC-PAM2, GST-MLLE | Polyadenylate-binding protein 1 (Homo sapiens), P11940 | hit rate 0.36% among 360,000 | inhibition, % at 20 µM; in the data active means inhibition above about 35%, passing the limit was not always enough;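 further: plate controls were DMSO wells with GST-MLLE for no effect and wells lacking GST-MLLE protein for full effect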
# Target sequence (P11940 whole entry, looked up): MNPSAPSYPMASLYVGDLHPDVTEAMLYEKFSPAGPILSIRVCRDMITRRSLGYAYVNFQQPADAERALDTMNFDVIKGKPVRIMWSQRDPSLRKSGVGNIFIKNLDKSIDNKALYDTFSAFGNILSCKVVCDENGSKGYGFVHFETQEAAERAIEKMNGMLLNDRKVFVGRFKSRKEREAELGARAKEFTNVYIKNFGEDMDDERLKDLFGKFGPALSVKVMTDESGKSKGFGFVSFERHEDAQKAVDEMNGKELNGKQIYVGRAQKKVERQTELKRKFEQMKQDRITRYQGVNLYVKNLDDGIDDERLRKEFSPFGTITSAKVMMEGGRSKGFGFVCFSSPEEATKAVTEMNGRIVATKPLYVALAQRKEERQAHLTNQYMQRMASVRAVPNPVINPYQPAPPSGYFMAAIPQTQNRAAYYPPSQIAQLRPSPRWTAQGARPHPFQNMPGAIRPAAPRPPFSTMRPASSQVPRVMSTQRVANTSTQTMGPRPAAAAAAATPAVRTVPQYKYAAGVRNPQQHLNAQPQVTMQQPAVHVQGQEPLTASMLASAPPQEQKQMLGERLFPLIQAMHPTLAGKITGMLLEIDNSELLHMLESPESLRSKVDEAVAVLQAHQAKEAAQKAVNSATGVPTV
# eIF4H inh – human eIF4H binding inhibitors, primary screen, translation initiation inhibitor project, biochemical, uHTS, fluorescence polarization; Eukaryotic translation initiation factor 4H (Homo sapiens), Q15056; eIF4H fluorescence polarization binding assay; inhibition, % at 35 µM; hit rate 0.94% among 290,000;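 further: calls also rest on retests at 20 µM and on dose response follow-up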
# PABP FP inh – PABP poly(A) RNA binding inhibitors, primary screen, biochemical, fluorescence polarization, uHTS; Polyadenylate-binding protein 1 (Homo sapiens), P11940; hit rate 1% among 290,000; calls only at 35 µM;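 further: calls also rest on retests at 20 µM and on dose response follow-up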
# AI-2 QS mod – Vibrio harveyi AI-2 quorum sensing modulators, primary screen, JMH597 strain, luminescence/OD600 ratio; activity change, % at 7.5 µM; Vibrio harveyi JMH597 AI-2 luminescence/OD600 ratio, 9 h; active compounds read low; strain lacks LuxN and CqsS sensors; 0 = neutral-control median; hit rate 0.4% among 300,000; in the data active means activity change below about -75%, passing the limit was not always enough; inconclusive means no clear call, values can overlap the other calls;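 further: luminescence divided by OD600 gain over 9 h not by final OD600 alone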
# ABCB6 inh MLPCN – ABCB6 transporter inhibitors, primary screen, K562-ABCB6 cells, flow cytometry, MLPCN library; ATP-binding cassette sub-family B member 6 (Homo sapiens), Q9NP58; fluorescence ratio to DMSO, % at 10 µM; hit rate 0.19% among 360,000; K562-ABCB6 porphyrin accumulation, 1 h; active compounds read low; AID 602162, 2011;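 active means fluorescence ratio to DMSO below 75%, the collection mean minus 3 SD; inconclusive means too few cells collected in the well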;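 further: signal is porphyrin accumulated inside mitochondria; 100% equals median channel fluorescence of DMSO control wells; lower ratio means ABCB6 inhibition with less porphyrin fluorescence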
# The depositor's hits bear a star; i = inactive; ? = inconclusive; . = no result shown; + = active, no number. Unless noted, how the calls were made is not given here.
SMILES,PHOSPHO1 block,MLLE-PAM2 inh,eIF4H inh,PABP FP inh,AI-2 QS mod,ABCB6 inh MLPCN
COc1cc(NC(=O)c2ccc(Cl)cc2)c(Cl)cc1NC(=O)c1cccnc1,63*,4,0,i,14,103
Cc1nc2ccccc2cc1C(=O)N/N=C/c1ccco1,2,-4,87*,i,-1,103
COc1ccccc1/C=C1\NC(=S)N(CC2CCCO2)C1=O (centres undefined),97*,-103,3,i,22,103
COCC1CCN(Cc2c(C(=O)N3CCN(C4CCCCC4)CC3)nc3ccccn23)C1 (centres undefined),23,27,29,i,10,94
O=c1[nH]c(Nc2ccccc2Cl)cc2ccccc12,.,12,.,.,40,99
Cc1nc(NC(=O)/C=C/c2ccccc2)sc1C(=O)Nc1ccc(Cl)cc1,65*,-17,-11,i,11,99
Cc1onc(C(=O)Nc2cccnc2Cl)c1[N+](=O)[O-],18,-7,72,i,19,96
OC[C@H]1O[C@H](c2nc(-c3nc(-c4cccc(-n5cccc5)c4)no3)cs2)C[C@@H]1O,.,-2,.,.,.,97
CCN(CC)c1ccc2cc(C(=O)Nc3ccc(-n4cnnn4)c(OC)c3)c(=O)oc2c1,6,.,76*,+,.,.
CCOCC(=O)Nc1nnc(COc2ccc(Cl)cc2)s1,95*,37*,4,i,10,88
CCC(=O)N1CCC1(C)C(=O)Nc1cccc2c1CCCC2 (centres undefined),.,-7,.,.,.,102
CCOC(=O)C1=C(C)NC2=C(C(=O)CC(C)(C)C2)C1c1cccc(C)n1 (centres undefined),32,-2,6,i,15,98
O=C1OC(c2ccc3c(c2)OCO3)=N/C1=C\c1ccc(C(=O)O)cc1,31,0,55*,i,6,105
COc1ccc(C2Nc3cccc4cccc(c34)N2)cc1Br,28,-4,62*,i,20,92
CN1CCc2nc(NC(=O)c3cccc(OC(F)F)c3)sc2C1,14,-64,74*,+,4,107
Cc1ccc(/C=C/C(=O)N2CCc3ccccc32)o1,10,18,68,i,11,101
COc1cc(-c2noc(C)c2/C=C/c2ccc(C(=O)O)cc2)cc(OC)c1OC,21,5,100*,+,23,102
CC(=O)/C=C/n1c(=S)oc2ccccc21,-10,.,2,i,-96*,.
CC(C)(C)c1csc(NC(=O)CS(=O)(=O)c2ccccc2)n1,26,7,-8,i,9,85
CC(C)c1ccccc1NC(=O)Nc1nnc([C@@H]2C[C@H](O)[C@@H](CO)O2)s1,.,0,.,.,.,99
CCC(C)C(=O)Nc1nc(C)c(-c2csc(Nc3cc(OC)ccc3OC)n2)s1 (centres undefined),62*,13,-3,i,39,100
O=c1[nH][nH]c2c1[C@H](c1ccc(F)cc1)O[C@H](CCC(F)(F)F)C2,.,.,.,.,.,112
CC1CN(C(=S)c2cccc([N+](=O)[O-])c2)CC(C)O1 (centres undefined),-11,39*,-1,i,19,94
COc1ccc(C(=O)c2[nH]c(N)c(C(=O)NCCc3c[nH]c4ccccc34)c2-c2ccccc2Br)cc1,.,.,.,.,.,120
Cc1ccc(CNc2ncnc3ccc(-c4ccoc4C)cc23)o1,.,-11,.,.,.,97
SMILES,PHOSPHO1 block,MLLE-PAM2 inh,eIF4H inh,PABP FP inh,AI-2 QS mod,ABCB6 inh MLPCN
O=C(O)c1cccc(-n2cccc2/C=N/O)c1,18,13,92*,+,27,100
C=CCn1c(SCC(=O)c2cc(C)n(C)c2C)nnc1-c1ccncc1,-10,-8,83*,i,2,99
NC(c1csc(NC(=O)c2cccc(OC(F)(F)F)c2)n1)c1ccccc1Cl (centres undefined),.,-9,.,.,.,150
C[C@@H](CSc1ccccc1)CN1CC[C@H](C(C)(C)C)CCC1=O,-13,-3,3,i,14,97
O=C(NCc1ccccc1Cl)[C@H]1CCCN1C(=O)[C@H]1CCCN1C(=O)c1ccc(Cl)cc1,.,.,.,.,.,92
FC(F)(F)c1cccc(NC(=S)NCc2ccccc2)c1,31,5,-5,i,-42,104
C=CCNc1ncnc2c1ncn2[C@H]1CN(Cc2ccc(-c3ccccc3)cc2)C[C@@H](CO)O1,.,4,.,.,.,99
CCc1nc(SCC(=O)c2ccc(C)c(C)c2)n[nH]1,99*,25,3,i,-3,99
Cc1cc2cc(C(c3nnnn3Cc3ccco3)N3CCCCC3)c(=O)[nH]c2cc1C (centres undefined),3,-21,57*,+,10,95
Cc1nc(C(F)(F)F)ccc1C(=O)N1CCC1(C)C(=O)NS(=O)(=O)c1cccc(C#N)c1 (centres undefined),.,13,.,.,.,97
CC(=O)N1CCN(C(=S)c2ccc(N(C)C)cc2)CC1,90*,29,5,i,38,101
CNc1cccc(-c2cccc(C(=O)N3CCOCC3)c2)n1,.,-7,.,.,.,98
CCCCCCn1cc(CN2CC(N3CCCC3)CS2(=O)=O)nn1 (centres undefined),.,.,.,.,.,92
CC(c1nc2ccccc2c(=O)[nH]1)N(C)c1ccc2ccccc2c1 (centres undefined),-5,42*,17,i,23,98
COc1ccc(S(=O)(=O)N2CCCCC2c2cc(C(=O)Nc3ccc(F)c(Cl)c3)no2)cc1 (centres undefined),.,-5,.,.,.,99
Cc1cnc(C(=O)Oc2c(C)ccc(C)c2C)cn1,141*,1,13,i,36,103
Cc1csc(N=Nc2ccc(N(C)C)cc2)[n+]1[O-],.,-15,.,.,.,104
CCCc1cc(=O)[nH]c(SCC(=O)Nc2nonc2N)n1,22,41*,4,i,10,93
O=C(CN1CCN(Cc2ccccc2Cl)CC1)N/N=C/C=C/c1ccco1,12,-14,1,i,.,98
COC/C=C/C1=CC2=CC(=O)C(C)(OC(=O)c3cnc4ccccc4n3)C(=O)C2=CN1Cc1ccccc1 (centres undefined),13,1,59*,i,6,94
CC1(c2nnnn2Cc2ccccc2)CCC(=O)N1Cc1ccco1 (centres undefined),.,.,.,.,.,96
